Screening data: PubChem BioAssay, Broad Institute
A selection: hits, their analogues and other compounds. The true share with any hit is near 4.1%.
F508del corr – CFTR F508del correction in bronchial cells. activity (quench increase), % at 7.58 µM. CFBE cells, YFP halide quenching; stimulated with forskolin plus potentiator P3; % fluorescence drop versus neutral controls. 350,000 compounds, 0.36% hits. AID 720511;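 active = mean added fluorescence quench of at least 8% versus neutral control, with both replicates also reaching 8%; inconclusive = only one of the mean or replicate conditions met; inactive = mean below 8% and not both replicates reaching 8%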;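 note: cells transiently co-express mutant CFTR-F508del with the halide-sensitive YFP; corrector assay measuring rescue of mutant channel to the surface after 24 h compound exposure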
Env fusion inh – inhibitors of HIV Env-mediated cell fusion; HeLa-JRFL Env/CEM21 cell fusion, luciferase; inhibition, % at 12.3 µM; 360,000 compounds, 1.1% hits; AID 651610;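 active = mean replicate inhibition score of at least 50 and every replicate individually at or above 50; inconclusive = only one of the two criteria met; inactive = mean below 50 and not all replicates reaching 50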;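 note: 0% = plate neutral controls and 100% = maraviroc near 300 nM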
ALR H2O2 inh – inhibitors of human sulfhydryl oxidase ALR | inhibition, % (no concentration beside the values) | purified ALR, DTT oxidation, H2O2 HRP-luminol luminescence | AID 485317 | P55789 | 290,000 compounds, 3.8% hits;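 active = mean replicate inhibition above about 79%, with every replicate also reaching it, limit read from the data; inconclusive = only one of the two criteria met; inactive = mean below limit and not every replicate reaching it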
Target sequence (P55789 whole entry, looked up): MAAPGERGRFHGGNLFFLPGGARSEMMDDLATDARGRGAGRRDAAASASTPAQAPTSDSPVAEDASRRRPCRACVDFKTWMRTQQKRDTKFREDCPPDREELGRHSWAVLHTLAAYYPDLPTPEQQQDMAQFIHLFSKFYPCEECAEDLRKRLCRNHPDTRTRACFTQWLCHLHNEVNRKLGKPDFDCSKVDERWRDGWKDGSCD
PglD DTNB – inhibitors of Campylobacter jejuni PglD acetyltransferase. purified PglD enzyme, DTNB colorimetric CoA detection. 360,000 compounds, 0.098% hits. inhibition, % at 12.5 µM; in the data active = inhibition above about 16%, passing the limit was not always enough; inconclusive = no clear call, values can overlap the other calls
Casp6 inh – inhibitors of human caspase-6; AID 686996; purified caspase-6, Z-VEID-R110 cleavage fluorescence; inhibition, % at 12.5 µM; 350,000 compounds, 0.53% hits;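 active = mean inhibition across replicates at least about 35%, with every replicate also reaching that limit, limit read from the data; inconclusive = only one of the two criteria met; inactive = neither criterion met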;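 note: 0% = median of neutral control wells and 100% = no fluorescence left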
Target sequence (P55212 24-179 limits assumed): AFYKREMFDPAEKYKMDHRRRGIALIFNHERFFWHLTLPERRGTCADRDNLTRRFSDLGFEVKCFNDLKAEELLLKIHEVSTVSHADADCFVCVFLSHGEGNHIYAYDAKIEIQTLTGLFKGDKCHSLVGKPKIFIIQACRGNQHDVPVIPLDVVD
Target sequence (P55212 194-293 limits assumed): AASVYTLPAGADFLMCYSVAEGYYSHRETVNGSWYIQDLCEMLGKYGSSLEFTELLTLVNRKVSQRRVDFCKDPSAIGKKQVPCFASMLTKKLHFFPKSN
NSD2 inh – blocks human histone methyltransferase NSD2; O96028; NSD2 peptide methylation, AlphaScreen, 120 min; inhibition, % at 12.5 µM; 310,000 compounds, 0.54% hits; in the data active = inhibition above about 50%
Alpha artifact – counter-screen for NSD2 inhibitors: AlphaScreen artifacts. shares compounds with NSD2 inh. AlphaScreen artifact counterscreen, preloaded methylated H4 peptide. AC35, µM (top dose mostly 10 µM), for the others: top-dose activity change, negative = signal loss. 1,500 compounds, 9.4% hits; call rule not given here
Starred values were filed as active, the others as inactive; [ ] = dose if it differs, or a comment.

CCN(CC)CCCNC(=O)C1CCN(C(=O)c2oc3cc4sc(N(C)C)nc4cc3c2C)CC1 was read as F508del corr 2, Env fusion inh -10, ALR H2O2 inh -22, PglD DTNB -27, Casp6 inh -12, NSD2 inh 57* and Alpha artifact 0%.
Screening CCN(CC)CCNC(=S)Nc1ccc2nc(N3CCCC3)cc(C)c2c1 returned F508del corr 1, Env fusion inh 7, ALR H2O2 inh 99*, Casp6 inh -53, NSD2 inh 66* and Alpha artifact -4%.
For CCCC#Cc1ccc([C@H]2[C@@H](CO)N3CCCCN(Cc4cccnc4)C[C@@H]23)cc1 the results were F508del corr 1, PglD DTNB -2 and Casp6 inh -1.
`Cc1ccc(C)c(N2C(=N)S/C(=C\c3ccc(-c4ccccc4C(=O)O)o3)C2=O)c1` gave F508del corr 6, Env fusion inh -13, ALR H2O2 inh 6, PglD DTNB 1, Casp6 inh 37*, NSD2 inh 54* and Alpha artifact -3%.
Screening O=[N+]([O-])c1cccc(CN2CCN(c3ncccn3)CC2)c1 returned F508del corr -1, Env fusion inh 2, ALR H2O2 inh -3, PglD DTNB 1, Casp6 inh -2 and NSD2 inh 2.
COc1ccccc1N=Nc1ccc(O)c2ncccc12 was read as F508del corr 1, Env fusion inh 8, PglD DTNB -13, Casp6 inh 54*, NSD2 inh 94* and Alpha artifact -13%.
`CCCn1c(C)nc2c(c1=O)c1nc3ccccc3nc1n2-c1ccccc1` gave F508del corr -1, Env fusion inh -18, PglD DTNB -9, Casp6 inh -2, NSD2 inh 54* and Alpha artifact 1%.
`CO[C@@H]1CN(C)C(=O)c2cc(NC(=O)Nc3ccccc3)ccc2OC[C@H](C)N(C(=O)CC2CC2)C[C@H]1C` gave F508del corr -3, Env fusion inh 6[16.7 µM] and PglD DTNB 1.
CCCc1nc2sc3ccccc3c(=O)c2c(=O)n1Cc1ccccc1 was read as F508del corr 2, Env fusion inh 36, PglD DTNB -6, Casp6 inh -2, NSD2 inh 61* and Alpha artifact -3%.
`CCc1ccccc1N(C(=O)CNC(=O)c1ccco1)C(C(=O)NC1CCCC1)c1cccnc1` (stereo unspecified) gave F508del corr -2, Env fusion inh -3, ALR H2O2 inh -1, PglD DTNB 3, Casp6 inh -2 and NSD2 inh -5.
`Oc1ccccc1/C=N/Nc1cc(N2CCCC2)nc(N2CCCC2)n1` gave Env fusion inh -85, ALR H2O2 inh 17, PglD DTNB 11, NSD2 inh 54* and Alpha artifact -14%.
Screening Cc1ccc(/C=N/NC(=O)c2ccc(C(=O)N/N=C/c3ccc(C)s3)o2)s1 returned Env fusion inh 1, ALR H2O2 inh 2, PglD DTNB -10 and NSD2 inh -4.
COc1ccc(NC(=O)CN2CCN(S(=O)(=O)N3CCCCCC3)CC2)cc1 was read as F508del corr -2, Env fusion inh 2, ALR H2O2 inh 5, PglD DTNB 2, Casp6 inh 0, NSD2 inh 74* and Alpha artifact 3%.
Screening OC[C@@H]1[C@@H](c2ccc(-c3cccc(F)c3)cc2)[C@@H]2CN(CCC(F)(F)F)CCCCN12 returned F508del corr 2, PglD DTNB -1 and Casp6 inh -6.
`C[C@@H]1CCCCO[C@H](CN(C)C(=O)c2ccccc2)[C@H](C)CN([C@H](C)CO)C(=O)c2cc(NS(C)(=O)=O)ccc2O1` gave F508del corr 2 and Env fusion inh -5[16.7 µM].
`CN1CCc2c(sc(NC(=O)c3ccco3)c2C(N)=O)C1` gave F508del corr 2, ALR H2O2 inh 11, PglD DTNB 0 and Casp6 inh -1.
For COc1cccc(-c2nn3c(-c4ccco4)nnc3s2)c1 the results were Env fusion inh -134, ALR H2O2 inh 94*, PglD DTNB -5, NSD2 inh 90* and Alpha artifact -5%.
For O=C(C[C@H]1C[C@H]2c3cc(NC(=O)Nc4ccc(C(F)(F)F)cc4)ccc3O[C@H]2[C@H](CO)O1)NCc1ccc(Cl)cc1 the results were F508del corr -1, Env fusion inh -10[16.7 µM], PglD DTNB 3 and Casp6 inh -2.
For C/C(=N\NC(=O)c1nnn(-c2nonc2N)c1C)c1ccc(-c2ccccc2)cc1 the results were F508del corr -3, Env fusion inh -2, PglD DTNB -4, Casp6 inh -8, NSD2 inh 99* and Alpha artifact -1%.
For CSC1=NSC2=NC(=O)/C(=C\c3coc4ccccc4c3=O)C(=N)N12 the results were Env fusion inh -25, ALR H2O2 inh 97*, Casp6 inh 7, NSD2 inh 74* and Alpha artifact 1%.
COc1ccc(NC(=O)CSc2nnc(N)s2)cc1 was read as ALR H2O2 inh -7, PglD DTNB -6 and NSD2 inh 0.
Screening COCC(=O)N1[C@H](C(=O)Nc2ccccc2)[C@@H](CO)[C@@H]2Cn3c(ccc(-c4ccccc4)c3=O)[C@@H]21 returned F508del corr 1, PglD DTNB 6 and Casp6 inh -1.
COc1ccc(C2/C(=C(\O)c3cccc(OC)c3)C(=O)C(=O)N2c2ccccn2)cc1 (stereo unspecified) was read as Env fusion inh -56, ALR H2O2 inh 2, PglD DTNB -4, Casp6 inh 24, NSD2 inh 116* and Alpha artifact -1%.
For CN1C(=O)c2cc(NC(=O)c3cccc(F)c3)ccc2OC[C@@H]2O[C@@H](CC(=O)NC3CCC3)CC[C@@H]21 the results were F508del corr 0, Env fusion inh 12[16.7 µM] and PglD DTNB 0.
For CCN1CCCC1CNC(=O)c1ccc2c(c1)N(Cc1cccc(Cl)c1)C(=O)c1ccccc1S2(=O)=O (stereo unspecified) the results were F508del corr 1, Env fusion inh -29, ALR H2O2 inh 4, PglD DTNB 2, Casp6 inh -3, NSD2 inh 58* and Alpha artifact -5%.
For NC(=O)COC(=O)c1ccc(Cl)c(S(=O)(=O)N2CCN(c3ccc(F)cc3)CC2)c1 the results were F508del corr 0, Env fusion inh -5, ALR H2O2 inh 38, Casp6 inh 22, NSD2 inh 52* and Alpha artifact -5%.
For O=C(CN1CCOCCOCCOCC1)Nc1ccccc1 the results were Env fusion inh 0, ALR H2O2 inh 1, PglD DTNB 5 and NSD2 inh 0.
`Nc1cc(S(=O)(=O)N2CCCCC2)ccc1N1CCCCC1` gave F508del corr 1, PglD DTNB -2, Casp6 inh 3 and NSD2 inh 3.
Screening CCOC(=O)c1c(C)[nH]c(C)c1C(=O)COC(=O)[C@@H]1CCCN1S(=O)(=O)c1ccc(Cl)cc1 returned F508del corr -2, ALR H2O2 inh -3, PglD DTNB -4, Casp6 inh 9, NSD2 inh 76* and Alpha artifact -5%.
Screening O=C(Nc1cc(C(F)(F)F)ccc1N1CCCC1)C1CC(=O)N(Cc2ccccc2)C1 (stereo unspecified) returned F508del corr -2, PglD DTNB 4, Casp6 inh -3, NSD2 inh 56* and Alpha artifact -1%.
